# Laboratory results reported in ChEMBL document CHEMBL1961873, “Compounds: GSK PKIS; Assays: Nanosyn kinase panel” (2012).
# What was measured:
# [1] = molecular target: Tyrosine-protein kinase CSK (Homo sapiens) (UniProt P41240); conditions: at 1 µM;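 note: each value is an averaged inhibition reading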
# [2] = molecular target: T1, Discoidin domain-containing receptor 2 (Homo sapiens) (UniProt Q16832); conditions: at 0.1 µM
# T1 sequence (whole entry): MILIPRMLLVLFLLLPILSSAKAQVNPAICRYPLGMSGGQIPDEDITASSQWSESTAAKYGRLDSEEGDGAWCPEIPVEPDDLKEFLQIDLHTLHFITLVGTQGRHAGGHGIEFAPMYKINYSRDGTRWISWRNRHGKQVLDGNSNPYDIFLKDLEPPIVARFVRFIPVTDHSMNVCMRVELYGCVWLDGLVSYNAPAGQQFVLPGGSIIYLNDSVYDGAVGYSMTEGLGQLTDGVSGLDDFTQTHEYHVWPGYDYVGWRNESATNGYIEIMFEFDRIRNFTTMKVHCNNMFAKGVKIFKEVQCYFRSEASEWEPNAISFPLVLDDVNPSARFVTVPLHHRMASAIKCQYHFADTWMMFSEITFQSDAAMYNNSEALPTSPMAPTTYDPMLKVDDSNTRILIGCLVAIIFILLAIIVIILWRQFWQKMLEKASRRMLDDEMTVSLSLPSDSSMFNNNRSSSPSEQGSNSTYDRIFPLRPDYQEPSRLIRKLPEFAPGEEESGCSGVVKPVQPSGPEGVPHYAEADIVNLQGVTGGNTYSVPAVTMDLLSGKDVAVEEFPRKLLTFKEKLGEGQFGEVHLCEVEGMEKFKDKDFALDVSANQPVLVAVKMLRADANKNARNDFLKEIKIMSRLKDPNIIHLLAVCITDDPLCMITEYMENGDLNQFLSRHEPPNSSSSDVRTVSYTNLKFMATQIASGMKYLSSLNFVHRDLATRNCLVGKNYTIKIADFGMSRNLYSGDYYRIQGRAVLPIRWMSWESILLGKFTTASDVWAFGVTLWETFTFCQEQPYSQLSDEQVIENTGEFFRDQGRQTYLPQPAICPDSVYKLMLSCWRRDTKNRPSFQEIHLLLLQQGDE
# [3] = molecular target: T1, Discoidin domain-containing receptor 2 (Homo sapiens); conditions: at 1 µM
# [4] = molecular target: Epidermal growth factor receptor (Homo sapiens) (UniProt P00533); conditions: at 0.1 µM
# [5] = molecular target: Epidermal growth factor receptor (Homo sapiens) (UniProt P00533); conditions: at 1 µM
# [6] = tested on: Epidermal growth factor receptor (Homo sapiens), P00533 [L858R]; conditions: at 0.1 µM
# [7] = tested on: Epidermal growth factor receptor (Homo sapiens), P00533 [L858R]; conditions: at 1 µM
# [8] = tested on: Epidermal growth factor receptor (Homo sapiens), P00533 [L861Q]; conditions: at 0.1 µM
# [9] = tested on: Epidermal growth factor receptor (Homo sapiens), P00533 [L861Q]; conditions: at 1 µM
# [10] = tested on: Epidermal growth factor receptor (Homo sapiens), P00533 [T790M]; conditions: at 0.1 µM
# Epidermal growth factor receptor (Homo sapiens), P00533 [T790M], sequence (P00533 whole entry T790M): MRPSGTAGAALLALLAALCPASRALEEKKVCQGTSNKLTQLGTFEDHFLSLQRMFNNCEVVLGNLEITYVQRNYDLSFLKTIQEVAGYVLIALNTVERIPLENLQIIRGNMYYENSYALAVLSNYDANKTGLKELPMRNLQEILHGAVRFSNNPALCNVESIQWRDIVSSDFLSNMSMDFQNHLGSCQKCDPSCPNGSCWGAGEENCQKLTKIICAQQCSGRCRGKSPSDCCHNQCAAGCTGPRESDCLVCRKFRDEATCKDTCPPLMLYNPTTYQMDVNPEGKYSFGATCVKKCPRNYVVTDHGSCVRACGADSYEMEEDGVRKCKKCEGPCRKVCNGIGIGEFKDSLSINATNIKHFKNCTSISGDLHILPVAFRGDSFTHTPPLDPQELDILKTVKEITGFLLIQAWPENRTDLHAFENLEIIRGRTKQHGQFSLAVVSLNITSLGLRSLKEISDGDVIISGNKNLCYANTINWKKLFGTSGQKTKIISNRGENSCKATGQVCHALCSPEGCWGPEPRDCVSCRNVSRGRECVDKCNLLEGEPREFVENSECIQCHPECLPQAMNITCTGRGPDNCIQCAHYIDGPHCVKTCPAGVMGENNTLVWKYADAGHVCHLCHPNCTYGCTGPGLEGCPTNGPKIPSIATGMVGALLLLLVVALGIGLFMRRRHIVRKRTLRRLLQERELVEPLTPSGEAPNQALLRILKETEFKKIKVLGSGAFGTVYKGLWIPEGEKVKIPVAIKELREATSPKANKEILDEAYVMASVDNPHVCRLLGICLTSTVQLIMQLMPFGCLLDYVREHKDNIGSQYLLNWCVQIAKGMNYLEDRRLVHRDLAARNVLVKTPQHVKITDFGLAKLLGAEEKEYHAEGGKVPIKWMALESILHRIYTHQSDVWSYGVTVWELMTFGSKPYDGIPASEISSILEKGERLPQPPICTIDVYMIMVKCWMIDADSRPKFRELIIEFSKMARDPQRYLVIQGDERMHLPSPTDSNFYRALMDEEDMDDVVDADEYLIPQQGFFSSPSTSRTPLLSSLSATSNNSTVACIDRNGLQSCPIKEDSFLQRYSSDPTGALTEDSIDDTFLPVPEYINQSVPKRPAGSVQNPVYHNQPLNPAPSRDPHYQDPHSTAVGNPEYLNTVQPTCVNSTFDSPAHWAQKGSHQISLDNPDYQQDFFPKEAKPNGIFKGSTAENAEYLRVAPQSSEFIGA
# Epidermal growth factor receptor (Homo sapiens), P00533 [L858R], sequence (P00533 whole entry L858R): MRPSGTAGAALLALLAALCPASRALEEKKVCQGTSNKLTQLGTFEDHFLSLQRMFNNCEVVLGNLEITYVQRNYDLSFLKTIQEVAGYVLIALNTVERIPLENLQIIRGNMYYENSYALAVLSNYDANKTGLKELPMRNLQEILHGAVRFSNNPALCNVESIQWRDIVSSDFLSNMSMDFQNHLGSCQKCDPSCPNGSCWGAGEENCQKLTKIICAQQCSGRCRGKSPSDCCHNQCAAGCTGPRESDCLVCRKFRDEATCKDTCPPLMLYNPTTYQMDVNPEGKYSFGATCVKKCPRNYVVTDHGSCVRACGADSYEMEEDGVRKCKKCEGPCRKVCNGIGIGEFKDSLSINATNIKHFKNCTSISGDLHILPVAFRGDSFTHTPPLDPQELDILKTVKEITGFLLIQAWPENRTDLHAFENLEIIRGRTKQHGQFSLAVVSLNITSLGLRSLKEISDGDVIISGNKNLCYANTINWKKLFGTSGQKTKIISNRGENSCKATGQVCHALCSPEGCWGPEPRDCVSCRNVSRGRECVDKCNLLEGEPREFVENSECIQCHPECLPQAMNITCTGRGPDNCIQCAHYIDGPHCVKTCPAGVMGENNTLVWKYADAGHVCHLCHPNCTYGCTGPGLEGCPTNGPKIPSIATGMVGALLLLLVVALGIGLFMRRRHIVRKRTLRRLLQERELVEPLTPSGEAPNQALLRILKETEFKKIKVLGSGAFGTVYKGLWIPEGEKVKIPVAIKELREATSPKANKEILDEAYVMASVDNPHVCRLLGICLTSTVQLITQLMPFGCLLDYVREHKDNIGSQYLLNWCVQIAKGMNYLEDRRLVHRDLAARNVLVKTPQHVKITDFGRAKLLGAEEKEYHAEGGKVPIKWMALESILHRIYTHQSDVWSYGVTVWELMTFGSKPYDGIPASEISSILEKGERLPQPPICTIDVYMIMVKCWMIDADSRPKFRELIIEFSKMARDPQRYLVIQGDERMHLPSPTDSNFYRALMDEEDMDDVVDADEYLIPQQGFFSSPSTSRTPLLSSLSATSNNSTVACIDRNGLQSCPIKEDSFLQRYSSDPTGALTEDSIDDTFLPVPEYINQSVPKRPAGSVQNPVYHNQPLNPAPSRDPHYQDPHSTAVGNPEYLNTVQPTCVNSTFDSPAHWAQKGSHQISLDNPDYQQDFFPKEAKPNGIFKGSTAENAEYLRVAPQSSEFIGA
# Epidermal growth factor receptor (Homo sapiens), P00533 [L861Q], sequence (P00533 whole entry L861Q): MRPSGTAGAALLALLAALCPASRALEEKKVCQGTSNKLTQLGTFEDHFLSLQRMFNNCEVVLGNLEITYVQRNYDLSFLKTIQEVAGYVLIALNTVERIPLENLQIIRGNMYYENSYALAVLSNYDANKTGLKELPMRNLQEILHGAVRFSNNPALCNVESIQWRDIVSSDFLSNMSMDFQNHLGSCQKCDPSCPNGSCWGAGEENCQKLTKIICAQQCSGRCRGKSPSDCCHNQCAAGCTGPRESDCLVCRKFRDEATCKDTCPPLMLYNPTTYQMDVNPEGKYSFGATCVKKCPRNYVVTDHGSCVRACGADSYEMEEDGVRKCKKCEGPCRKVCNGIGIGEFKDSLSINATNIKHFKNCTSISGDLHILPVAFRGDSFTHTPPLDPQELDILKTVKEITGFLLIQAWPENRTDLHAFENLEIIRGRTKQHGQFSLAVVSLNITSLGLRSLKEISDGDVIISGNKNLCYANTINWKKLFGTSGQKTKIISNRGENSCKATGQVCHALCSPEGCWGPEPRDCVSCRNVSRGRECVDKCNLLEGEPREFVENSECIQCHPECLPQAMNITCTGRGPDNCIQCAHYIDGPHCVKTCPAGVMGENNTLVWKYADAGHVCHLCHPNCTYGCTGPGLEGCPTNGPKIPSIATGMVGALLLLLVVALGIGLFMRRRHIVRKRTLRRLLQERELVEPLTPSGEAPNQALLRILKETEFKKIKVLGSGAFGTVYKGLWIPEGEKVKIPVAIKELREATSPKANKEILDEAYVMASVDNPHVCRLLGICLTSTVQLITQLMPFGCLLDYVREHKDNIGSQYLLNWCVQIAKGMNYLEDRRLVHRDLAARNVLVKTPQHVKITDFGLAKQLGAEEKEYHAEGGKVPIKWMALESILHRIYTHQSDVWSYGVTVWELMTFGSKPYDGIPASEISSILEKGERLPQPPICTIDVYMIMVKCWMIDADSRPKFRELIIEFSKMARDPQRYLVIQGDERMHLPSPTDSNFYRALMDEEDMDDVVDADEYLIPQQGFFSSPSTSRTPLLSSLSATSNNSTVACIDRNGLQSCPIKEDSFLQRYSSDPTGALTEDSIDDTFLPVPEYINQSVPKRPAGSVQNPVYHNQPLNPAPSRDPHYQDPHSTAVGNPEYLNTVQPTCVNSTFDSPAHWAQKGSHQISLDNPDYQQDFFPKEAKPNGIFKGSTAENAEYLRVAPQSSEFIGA
# Tyrosine-protein kinase CSK (Homo sapiens), sequence (P41240 2-450 limits assumed): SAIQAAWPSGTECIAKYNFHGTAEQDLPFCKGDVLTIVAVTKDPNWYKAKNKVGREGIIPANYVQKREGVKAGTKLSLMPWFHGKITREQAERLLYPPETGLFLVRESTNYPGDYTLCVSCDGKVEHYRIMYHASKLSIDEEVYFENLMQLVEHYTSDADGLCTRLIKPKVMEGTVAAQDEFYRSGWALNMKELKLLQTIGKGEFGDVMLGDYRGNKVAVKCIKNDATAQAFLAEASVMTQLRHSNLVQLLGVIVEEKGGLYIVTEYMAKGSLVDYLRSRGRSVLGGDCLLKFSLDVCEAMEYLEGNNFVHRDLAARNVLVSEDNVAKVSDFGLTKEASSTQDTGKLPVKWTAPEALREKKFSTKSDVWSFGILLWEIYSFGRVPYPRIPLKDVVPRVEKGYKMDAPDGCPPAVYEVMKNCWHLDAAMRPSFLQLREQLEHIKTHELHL
structure (smiles),measurement,setting,value
Nc1nccc(-c2c(-c3ccc(F)cc3)ncn2CCCN2CCOCC2)n1,inhibition,[1],2.85%
same,inhibition,[2],-0.61%
same,inhibition,[3],-1.04%
same,inhibition,[4],-0.84%
same,inhibition,[5],6.38%
same,inhibition,[6],5.87%
same,inhibition,[7],31.9%
same,inhibition,[8],4.34%
same,inhibition,[9],10.9%
same,inhibition,[10],2.78%
COc1cc2ncn(-c3cc(OCc4ccccc4S(C)(=O)=O)c(C#N)s3)c2cc1OC,inhibition,[1],4.26%
same,inhibition,[2],2.02%
same,inhibition,[3],8.19%
same,inhibition,[4],3.74%
same,inhibition,[5],11.8%
same,inhibition,[6],9.37%
same,inhibition,[7],45.8%
same,inhibition,[8],3.09%
same,inhibition,[9],8.31%
same,inhibition,[10],3.02%
CN(c1ccc(NC(=O)Nc2ccc(OC(F)(F)F)cc2)cc1)c1ccnc(Nc2cccc(S(N)(=O)=O)c2)n1,inhibition,[1],29.4%
same,inhibition,[2],53.2%
same,inhibition,[3],88.6%
same,inhibition,[4],-0.6%
same,inhibition,[5],3.21%
same,inhibition,[6],1.4%
same,inhibition,[7],3.36%
same,inhibition,[8],1.14%
same,inhibition,[9],5.92%
same,inhibition,[10],1.81%
CN(C)C(=O)O[C@@H]1CN[C@@H](C#Cc2cc3ncnc(Nc4ccc(OCc5cccc(F)c5)c(Cl)c4)c3s2)C1,inhibition,[1],-1.42%
same,inhibition,[2],1.79%
same,inhibition,[3],3.36%
Cc1ccc2c(-c3ccnc(Nc4cccc(C(F)(F)F)c4)n3)c(-c3ccccc3)nn2n1,inhibition,[1],11.4%
same,inhibition,[2],6.32%
same,inhibition,[3],47.4%
same,inhibition,[4],28.9%
same,inhibition,[5],70.3%
same,inhibition,[6],82.3%
same,inhibition,[7],94.8%
same,inhibition,[8],48.2%
same,inhibition,[9],88.2%
same,inhibition,[10],10.9%
COC(=O)Nc1nc2cc(Oc3ccc(NC(=O)Nc4cccc(Br)c4)cc3)ccc2[nH]1,inhibition,[1],3.27%
same,inhibition,[2],98.2%
same,inhibition,[3],93.7%
same,inhibition,[4],1.74%
same,inhibition,[5],3.19%
same,inhibition,[6],5.58%
same,inhibition,[7],5.33%
same,inhibition,[8],3.01%
same,inhibition,[9],4.1%
same,inhibition,[10],2.15%
[O-][S+]1CCN(Cc2ccc(-c3ccc4ncnc(Nc5ccc(OCc6ccccc6)c(Cl)c5)c4c3)o2)CC1,inhibition,[1],1.54%
same,inhibition,[2],0.28%
same,inhibition,[3],1.54%
Cc1ccc(Nc2ccnc(Nc3cccc(C(N)=O)c3)n2)cc1O,inhibition,[1],35.4%
same,inhibition,[2],5.32%
same,inhibition,[3],30%
same,inhibition,[4],-1.74%
same,inhibition,[5],11.7%
same,inhibition,[6],5.83%
same,inhibition,[7],32%
same,inhibition,[8],4.18%
same,inhibition,[9],13%
same,inhibition,[10],3.21%
CN1CCN(C(=O)c2ccc(NC(=O)Nc3ccc(N(C)c4ccnc(Nc5ccc(CS(C)(=O)=O)cc5)n4)cc3)cc2)CC1,inhibition,[1],12.6%
same,inhibition,[2],66%
same,inhibition,[3],85%
same,inhibition,[4],4.52%
same,inhibition,[5],7%
same,inhibition,[6],-3.46%
same,inhibition,[7],2.15%
same,inhibition,[8],1.12%
same,inhibition,[9],4.44%
same,inhibition,[10],-0.46%
CS(=O)(=O)CCNCc1nc(-c2ccc3ncnc(Nc4ccc(OCc5cccc(C(F)(F)F)c5)cc4)c3c2)cs1,inhibition,[1],2.7%
same,inhibition,[2],5.44%
same,inhibition,[3],5.59%
same,inhibition,[4],14.6%
same,inhibition,[5],64%
same,inhibition,[6],8.86%
same,inhibition,[7],43.9%
same,inhibition,[8],11.5%
same,inhibition,[9],34.8%
same,inhibition,[10],-1.75%
N#Cc1c(NC(=O)c2ccccc2F)sc2c1CCCC2,inhibition,[1],-5.02%
same,inhibition,[2],-1.61%
same,inhibition,[3],-1.14%
same,inhibition,[4],2.1%
same,inhibition,[5],4%
same,inhibition,[6],1.21%
same,inhibition,[7],3.66%
same,inhibition,[8],-0.67%
same,inhibition,[9],-1.19%
same,inhibition,[10],-2.41%
Nc1ccc(C#Cc2cncnc2Nc2ccc(OCc3cccc(F)c3)c(Cl)c2)cc1,inhibition,[1],4.88%
same,inhibition,[2],1.32%
same,inhibition,[3],0.65%
same,inhibition,[4],45.5%
same,inhibition,[5],82.8%
same,inhibition,[6],5.98%
same,inhibition,[7],35.2%
same,inhibition,[8],23.1%
same,inhibition,[9],37.2%
same,inhibition,[10],2.51%
O=C(Nc1ccc(Oc2ccc3[nH]c(NC(=O)c4ccco4)nc3c2)cc1)Nc1cc(C(F)(F)F)ccc1F,inhibition,[1],35.3%
same,inhibition,[2],60.3%
same,inhibition,[3],80.2%
same,inhibition,[4],-1.7%
same,inhibition,[5],-1.45%
same,inhibition,[6],0.69%
same,inhibition,[7],0.69%
same,inhibition,[8],0.16%
same,inhibition,[9],-2.44%
same,inhibition,[10],0.07%
COc1cc(Nc2nccc(-c3cnn4ncccc34)n2)cc(OC)c1,inhibition,[1],12.1%
same,inhibition,[2],1.4%
same,inhibition,[3],8.7%
same,inhibition,[4],1.68%
same,inhibition,[5],5.94%
same,inhibition,[6],2.1%
same,inhibition,[7],16.7%
same,inhibition,[8],0.35%
same,inhibition,[9],3.09%
same,inhibition,[10],0.47%
Nc1nccc(-c2c(-c3ccc(F)cc3)nn3cc(C(F)(F)F)ccc23)n1,inhibition,[1],1.17%
same,inhibition,[2],1.51%
same,inhibition,[3],5.28%
same,inhibition,[4],-0.27%
same,inhibition,[5],3.78%
same,inhibition,[6],1.74%
same,inhibition,[7],11.4%
same,inhibition,[8],-0.3%
same,inhibition,[9],3.8%
same,inhibition,[10],0.44%
NS(=O)(=O)c1ccc(N/N=C2\C(=O)Nc3ccc(Cl)cc32)cc1,inhibition,[1],7.01%
same,inhibition,[2],0.3%
same,inhibition,[3],3.13%
same,inhibition,[4],-0.16%
same,inhibition,[5],5.53%
same,inhibition,[6],2.02%
same,inhibition,[7],5.32%
same,inhibition,[8],1.9%
same,inhibition,[9],3.4%
same,inhibition,[10],0.9%
COc1cc2ncnc(Nc3ccc(C)c(O)c3)c2cc1OC,inhibition,[1],16.8%
same,inhibition,[2],2.29%
same,inhibition,[3],9.45%
same,inhibition,[4],64.7%
same,inhibition,[5],80.9%
same,inhibition,[6],92.3%
same,inhibition,[7],99.4%
same,inhibition,[8],77.2%
same,inhibition,[9],96.2%
same,inhibition,[10],8.64%
